Reference: PubChem BioAssay AID1159580 (chemical genetic matrix, 2015)
About 2,000 (36%) of roughly 5,500 compounds were called active. Inconclusive results (about 18%) are left out. Rule as the data show it: active = normalized growth mostly below about 0.91 (no sharp cut-off); inconclusive = no clear call, values can overlap the other calls; inactive = mostly above about 0.92. This is one part of the list.

Assay: chemical genetic growth profiling, strain panel (AID 1159580);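 also: tested at 20 µM; growth read once vehicle control cultures reached saturation at 30 °C; 1 = growth at the plate median or of vehicle wells; lower values mean less growth of the strain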
Conditions: S. cerevisiae deletion strains, growth OD

Measured: normalized growth

CCCOc1ccccc1-c1nc2n[nH]nc2c(=O)[nH]1
inactive: locus YAL013W, strain DEP1, active compounds read low 0.99 | locus YAL021C, strain ccr4, active compounds read low 0.965 | locus YAL026C, strain drs2, active compounds read low 1.02 | locus YAL030W, strain snc1, active compounds read low 0.995 | locus YAL040C, strain CLN3, active compounds read low 1.05 | locus YBL061C, strain skt5, active compounds read low 1 | locus YBR009C, strain hhf1, active compounds read low 1.03 | locus YBR021W, strain FUR4, active compounds read low 0.996 | locus YBR023C, strain chs3, active compounds read low 1 | locus YBR171W, strain sec66, active compounds read low 1.01 | locus YBR229C, strain ROT2, active compounds read low 1 | locus YBR231C, strain swc5, active compounds read low 1.02 | locus YBR279W, strain paf1, active compounds read low 1.01 | locus YCL011C, strain gbp2, active compounds read low 1.01 | locus YCL016C, strain dcc1, active compounds read low 1.01 | locus YCL029C, strain bik1, active compounds read low 1.01 | locus YCL061C, strain MRC1 (second series), active compounds read low 0.993 | locus YCL061C, strain MRC1, active compounds read low 1 | locus YCL069W, strain vba3, active compounds read low 0.992 | locus YCR088W, strain abp1, active compounds read low 1 | locus YDL005C, strain med2, active compounds read low 1 | locus YDL035C, strain GPR1, active compounds read low 1.02 | locus YDL040C, strain nat1, active compounds read low 0.991 | locus YDL074C, strain BRE1, active compounds read low 1.01 | locus YDL101C, strain DUN1, active compounds read low 1.01 | locus YDL134C, strain PPH21, active compounds read low 1.01 | locus YDL185W, strain tfp1, active compounds read low 1.01 | locus YDL192W, strain arf1, active compounds read low 1.01 | locus YDR001C, strain nth1, active compounds read low 0.998 | locus YDR069C, strain doa4, active compounds read low 1.02 | locus YDR101C, strain arx1, active compounds read low 1 | locus YDR137W, strain rgp1, active compounds read low 1 | locus YDR159W, strain sac3, active compounds read low 1.03 | locus YDR162C, strain NBP2, active compounds read low 1.01 | locus YDR195W, strain ref2 1.04 | locus YDR297W, strain sur2, active compounds read low 1 | locus YDR318W, strain mcm21, active compounds read low 1.01 | locus YDR334W, strain swr1, active compounds read low 1.01 | locus YDR335W, strain msn5, active compounds read low 1 | locus YDR363W, strain ESC2, active compounds read low 0.985 | locus YDR388W, active compounds read low 1.02 | locus YDR392W, strain spt3, active compounds read low 0.956 | locus YDR502C, strain sam2, active compounds read low 1.01 | locus YEL003W, strain gim4, active compounds read low 1.01 | locus YEL037C, strain rad23, active compounds read low 0.998 | locus YEL061C, strain CIN8 (second series), active compounds read low 1 | locus YEL061C, strain CIN8, active compounds read low 1.01 | locus YER002W, strain NOP16, active compounds read low 1.01 | locus YER015W, strain faa2, active compounds read low 1.01 | locus YER016W, strain bim1, active compounds read low 1.01 | locus YER110C, active compounds read low 1.01 | locus YER111C, strain swi4, active compounds read low 1.01 | locus YER155C, strain BEM2 (second series), active compounds read low 1.05 | locus YER155C, strain BEM2, active compounds read low 1 | locus YER167W, strain BCK2, active compounds read low 1.01 | locus YFR010W, strain ubp6, active compounds read low 1.01 | locus YGL078C, strain dbp3, active compounds read low 1.01 | locus YGL086W, strain mad1, active compounds read low 1 | locus YGL167C, strain pmr1, active compounds read low 1.01 | locus YGL173C, strain kem1, active compounds read low 1.01 | locus YGL227W, strain vid30, active compounds read low 1.01 | locus YGL240W, strain doc1, active compounds read low 1.05 | locus YGL248W, strain PDE1, active compounds read low 0.981 | locus YGL253W, strain hxk2, active compounds read low 1.01 | locus YGR078C, strain PAC10, active compounds read low 1.01 | locus YGR135W, strain pre9, active compounds read low 1.01 | locus YGR229C, strain SMI1, active compounds read low 1.01 | locus YGR252W, strain gcn5, active compounds read low 1.03 | locus YHR013C, strain ard1, active compounds read low 0.978 | locus YHR027C, strain rpn1, active compounds read low 1 | locus YHR030C, strain SLT2, active compounds read low 1 | locus YHR079C, strain IRE1 (second series), active compounds read low 1.01 | locus YHR094C, strain hxt1, active compounds read low 1.02 | locus YHR129C, strain ARP1, active compounds read low 1 | locus YHR142W, strain chs7, active compounds read low 0.953 | locus YHR200W, strain rpn10, active compounds read low 1.01 | locus YIL066C, strain RNR3, active compounds read low 1 | locus YIL073C, strain SPO22, active compounds read low 1.08 | locus YIL125W, strain kgd1, active compounds read low 1 | locus YIR030C, strain dcg1, active compounds read low 1.01 | locus YJL092W, strain hpr5, active compounds read low 1 | locus YJL095W, strain BCK1 (second series), active compounds read low 1.01 | locus YJL095W, strain BCK1, active compounds read low 0.994 | locus YJL115W, strain asf1, active compounds read low 1 | locus YJL129C, strain trk1, active compounds read low 0.992 | locus YJL134W, strain LCB3, active compounds read low 1.01 | locus YJL154C, strain vps35, active compounds read low 0.999 | locus YJL164C, strain tpk1, active compounds read low 0.987 | locus YJL166W, strain qcr8, active compounds read low 1.01 | locus YJL168C, strain set2, active compounds read low 1.01
